Data taken from the supplement of paper PMC8728848.
This is one part of a sample in which the strongest signals are shown more often than they occur.

Key:
Assay in all cases: glycan array binding signal (z-score within array); higher = stronger binding
Settings in all cases: glycan notation: IUPAC condensed, linker removed
[1] = molecular target: Fuc(a1-2)Gal(b1-4)Glc
Outline: (§1)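 Glycan array data were curated from 3228 arrays in the Consortium for Functional Glycomics database and kept only where the protein sequence was available. Glycan names were converted to IUPAC-condensed notation, and columns mapping to the same glycan were averaged. The binding signal is a within-array Z-score, averaged across arrays of the same protein sequence at different concentrations or buffers and across linkers. Negative Z-scores can be read as non-binding.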

[2] = molecular target: Fuc(a1-2)[GalNAc(a1-3)]Gal(b1-3)GalNAc(b1-3)Gal(a1-4)Gal(b1-4)Glc
Outline: as §1

[3] = molecular target: Fuc(a1-2)[GalNAc(a1-3)]Gal(b1-3)GlcNAc(b1-2)Man(a1-3)[Fuc(a1-2)[GalNAc(a1-3)]Gal(b1-3)GlcNAc(b1-2)Man(a1-6)]Man(b1-4)GlcNAc(b1-4)GlcNAc
Outline: as §1

[4] = molecular target: Fuc(a1-2)[GalNAc(a1-3)]Gal(b1-3)GlcNAc(b1-2)Man(a1-3)[Fuc(a1-2)[GalNAc(a1-3)]Gal(b1-3)GlcNAc(b1-2)Man(a1-6)]Man(b1-4)GlcNAc(b1-4)[Fuc(a1-6)]GlcNAc
Outline: as §1

[5] = molecular target: Fuc(a1-2)[GalNAc(a1-3)]Gal(b1-4)GlcNAc(b1-6)GalNAc
Outline: as §1

[6] = molecular target: Fuc(a1-3)GlcNAc
Outline: as §1

[7] = molecular target: Fuc(a1-3)[Gal(b1-4)]GlcNAc(b1-3)Gal(b1-4)[Fuc(a1-3)]GlcNAc(b1-3)Gal(b1-4)[Fuc(a1-3)]GlcNAc
Outline: as §1

[8] = molecular target: Fuc(a1-3)[Gal(b1-4)]GlcNAc6S
Outline: as §1

[9] = molecular target: Fuc(a1-3)[GalNAc(b1-4)]GlcNAc6S
Outline: as §1

[10] = molecular target: Gal(a1-3)Gal
Outline: as §1

[11] = molecular target: Gal(a1-3)Gal(b1-4)GlcNAc
Outline: as §1

[12] = molecular target: Gal(a1-3)Gal(b1-4)[Fuc(a1-3)]GlcNAc(b1-2)Man(a1-3)[Gal(a1-3)Gal(b1-4)[Fuc(a1-3)]GlcNAc(b1-2)Man(a1-6)]Man(b1-4)GlcNAc(b1-4)GlcNAc
Outline: as §1

[13] = molecular target: Gal(b1-3)GalNAc(a1-3)[Fuc(a1-2)]Gal(b1-4)Glc
Outline: as §1

[14] = molecular target: Gal(b1-3)GlcNAc(b1-6)GalNAc
Outline: as §1

[15] = molecular target: Gal(b1-3)[GlcNAc(b1-6)]GalNAc
Outline: as §1

[16] = molecular target: Gal(b1-3)[Neu5Ac(a2-6)]GalNAc
Outline: as §1

[17] = molecular target: Gal(b1-4)GlcNAc(a1-6)Gal(b1-4)GlcNAc
Outline: as §1

[18] = molecular target: Gal(b1-4)GlcNAc(b1-2)[Gal(b1-4)GlcNAc(b1-4)]Man(a1-3)[Gal(b1-4)GlcNAc(b1-2)Man(a1-6)]Man(b1-4)GlcNAc(b1-4)GlcNAc
Outline: as §1

[19] = molecular target: Gal(b1-4)GlcNAc(b1-2)[Gal(b1-4)GlcNAc(b1-6)]Man(a1-6)[GlcNAc(b1-4)][Gal(b1-4)GlcNAc(b1-2)Man(a1-3)]Man(b1-4)GlcNAc(b1-4)GlcNAc
Outline: as §1

[20] = molecular target: Gal(b1-4)GlcNAc(b1-3)Gal(b1-3)GlcNAc
Outline: as §1

[21] = molecular target: Gal(b1-4)GlcNAc(b1-3)Gal(b1-4)GlcNAc(b1-2)Man(a1-3)[Gal(b1-4)GlcNAc(b1-3)Gal(b1-4)GlcNAc(b1-2)Man(a1-6)]Man(b1-4)GlcNAc(b1-4)GlcNAc
Outline: as §1

[22] = molecular target: Gal(b1-4)GlcNAc(b1-3)Gal(b1-4)GlcNAc(b1-3)Gal(b1-4)GlcNAc(b1-3)Gal(b1-4)GlcNAc(b1-3)Gal(b1-4)GlcNAc(b1-2)[Gal(b1-4)GlcNAc(b1-3)Gal(b1-4)GlcNAc(b1-3)Gal(b1-4)GlcNAc(b1-3)Gal(b1-4)GlcNAc(b1-3)Gal(b1-4)GlcNAc(b1-6)]Man(a1-6)[Gal(b1-4)GlcNAc(b1-3)Gal(b1-4)GlcNAc(b1-3)Gal(b1-4)GlcNAc(b1-3)Gal(b1-4)GlcNAc(b1-3)Gal(b1-4)GlcNAc(b1-2)Man(a1-3)]Man(b1-4)GlcNAc(b1-4)[Fuc(a1-6)]GlcNAc
Outline: as §1

[23] = molecular target: Gal(b1-4)GlcNAc(b1-3)Gal(b1-4)GlcNAc(b1-3)GalNAc
Outline: as §1

[24] = molecular target: Gal(b1-4)GlcNAc(b1-3)Gal(b1-4)GlcNAc(b1-3)[Gal(b1-4)GlcNAc(b1-3)Gal(b1-4)GlcNAc(b1-6)]GalNAc
Outline: as §1

[25] = molecular target: Gal(b1-4)GlcNAc(b1-6)[Gal(b1-4)GlcNAc(b1-3)]GalNAc
Outline: as §1

[26] = molecular target: Gal(b1-4)GlcNAc6P
Outline: as §1

[27] = molecular target: Gal3S(b1-4)[Fuc(a1-3)]GlcNAc
Outline: as §1

[28] = molecular target: Gal3S6S(b1-4)GlcNAc
Outline: as §1

[29] = molecular target: GalNAc(b1-4)GlcNAc6S
Outline: as §1

[30] = molecular target: GalNAc4S6S(b1-4)GlcNAc
Outline: as §1

B1: Actd5 (Actinidia), P84527 (protein)
chain: ISSCNGPCRDLNDCDGQLICIKGKCNDDPQVGTHICRGTTHSHQPGGCKPSGTLTCRGKSYPTYDCSPPVTSSTPAKLTNNDFSEGGDDGGPSECDESYHNNNERIVALSTGWYNGGSRCGKMIRITASNGKSVSAKVVDECDSRHGCDKEHAGQPPCRNNIVDGSNAVWSALGLDKNVGVVDITWSMA
- glycan array binding signal (z-score) [1]: -1.21
- glycan array binding signal (z-score) [2]: -0.038
- glycan array binding signal (z-score) [3]: 0.017
- glycan array binding signal (z-score) [4]: 1.21
- glycan array binding signal (z-score) [5]: -0.865
- glycan array binding signal (z-score) [6]: -0.676
- glycan array binding signal (z-score) [7]: -0.828
- glycan array binding signal (z-score) [8]: 0.273
- glycan array binding signal (z-score) [9]: -1.21
- glycan array binding signal (z-score) [10]: -0.145
- glycan array binding signal (z-score) [11]: 0.17
- glycan array binding signal (z-score) [12]: 2.94
- glycan array binding signal (z-score) [13]: -0.318
- glycan array binding signal (z-score) [14]: -0.821
- glycan array binding signal (z-score) [15]: -0.2
- glycan array binding signal (z-score) [16]: -1.12
- glycan array binding signal (z-score) [17]: -0.614
- glycan array binding signal (z-score) [18]: 0.256
- glycan array binding signal (z-score) [19]: 0
- glycan array binding signal (z-score) [20]: -0.59
- glycan array binding signal (z-score) [21]: 3.9
- glycan array binding signal (z-score) [22]: 0.644
- glycan array binding signal (z-score) [23]: 2.99
- glycan array binding signal (z-score) [24]: 2.99
- glycan array binding signal (z-score) [25]: -0.2
- glycan array binding signal (z-score) [26]: -1.05
- glycan array binding signal (z-score) [27]: -0.319
- glycan array binding signal (z-score) [28]: 0.094
- glycan array binding signal (z-score) [29]: -0.111
- glycan array binding signal (z-score) [30]: -0.058
